Test results reported in PubChem BioAssay AID504882 (Broad Institute, 2011).
Out of some 1,200 compounds screened, about 290 (24%) were called active. About 9% were inconclusive and are not listed. How the calls were made is not given here. These entries were drawn from the full list. Entries with a potency or affinity are not part of this list.

Assay: LCL viability reduction – cell-based, plate reader, cherry-picks, set 2, cytotoxicity control, dose response (AID 504882);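 further: 0% = neutral control wells and -100% = positive control wells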
Conditions: EBV lymphoblastoid cells (LCL) viability; series mostly up to 19.5 µM; activity change, negative = cytotoxicity: at the top concentration

Structure (SMILES) | activity change, negative = cytotoxicity
CCS(=O)(=O)c1nnnn1-c1ccccc1S(C)(=O)=O | -2.8% (inactive)
C[C@H](NC(=O)N1CCn2c1nc1ccccc12)C(=O)NCC1CCCO1 (some centres undefined) | 25.5% (inactive)
CCOC(=O)c1ccc(NC(=S)N2CCSC2c2ccc(OC)cc2)cc1 (centres undefined) | 6.17% (inactive)
COC(=O)c1[nH]c2cccc(C)c2c1NC(=O)CN1CCCc2ccccc21 | 11.1% (inactive)
CC(C)(C)c1nc2c(s1)CCc1onc(-c3ccc(Br)cc3)c1-2 | 7.52% (inactive)
Cc1nc2sc(C(N)=O)c(N)c2c2c1CCCC2 | 8.1% (inactive)
O=C(Nc1ccc(Cl)cc1)c1ccco1 | 1.44% (inactive)
O=C(Nc1ccc2c(c1)nc1n2CCSC1)c1ccco1 | -6.4% (inactive)
CCOC(=O)C1=C(O)/C(=C/c2ccc(CNC(=O)C(=O)Nc3ccc(C)cc3)o2)N=C1C | 51% (inactive)
Nc1cc(=O)[nH]c(SCCSc2cc(Cl)ccc2Cl)n1 | 12.4% (inactive)
CC(C)(C)c1cc(C(=O)NNC(=O)Nc2cccc(Cl)c2)n(Cc2ccccc2)n1 | -0.268% (inactive)
CC(=O)O[C@]1(C(C)=O)CC[C@H]2[C@@H]3C=C(C)C4=CC(=O)CC[C@@H]4[C@H]3CC[C@@]21C | 1.64% (inactive)
O=C(O)c1ccccc1Nc1cccc(OCc2ccc3ccccc3n2)c1 | -17.2% (inactive)
c1ccc2c3c([nH]c2c1)C(C1CCCCC1)N(Cc1ncc[nH]1)CC3 (centres undefined) | 13.2% (inactive)
Brc1ccc(-c2csc(N3CCCCCC3)n2)cc1 | 18.1% (inactive)
O=C1c2ccccc2C(Nc2ccc(Cl)cc2)N1CCN1CCOCC1 (centres undefined) | 8.15% (inactive)
COc1cc(/C=C2\SC(=S)N(NC(=O)c3ccncc3)C2=O)ccc1O | -1.11% (inactive)
CCc1nnc(NC(=O)c2cc(S(=O)(=O)N3CCN(CC)CC3)ccc2Cl)s1 | 3.73% (inactive)
COc1cc2c(=O)n(CC3CCCO3)c(=O)n(CC(=O)Nc3cccc(Cl)c3)c2cc1OC (centres undefined) | 18.9% (inactive)
COc1ccc(NC(=O)N(CCN2CCCC2)Cc2cc3cc(OC)c(OC)cc3[nH]c2=O)cc1 | 5.63% (inactive)
Cc1cccc(C)c1NC(=O)CN(C)CC(=O)Nc1ccccc1Oc1ccccc1 | 11.5% (inactive)
Cc1ccc(C(=O)Nc2ccc3ncccc3c2)cc1 | 21.2% (inactive)
O=C(O)c1c2c(nc3ccccc13)/C(=C/c1ccc(O)cc1)CC2 | 10% (inactive)
CSc1nc(C)cc(C)c1C#N | 3.6% (inactive)
CC1(C)CN(Cc2ccccc2)C(=O)[C@H]1CC(=O)Nc1ccccc1 | 2.36% (inactive)
O=C(Cc1cccc2ccccc12)Nc1ccc(-c2cc3ccccc3oc2=O)cc1 | -7.33% (inactive)
NC(=O)c1sc2nccc(Nc3ccccc3)c2c1N | -3.78% (inactive)

Structure (SMILES) | activity change, negative = cytotoxicity
CCCCCC(=O)N1CCN(c2ccc(C(C)=O)cc2F)CC1 | 9.94% (inactive)
COc1ccc(C(c2c(C)n(C)n(-c3ccccc3)c2=O)c2c(C)n(C)n(-c3ccccc3)c2=O)c(OC)c1OC | 1.22% (inactive)
CC(C)C(=O)Nc1ccc(C(=O)N/N=C/c2cc(Br)cc(Br)c2O)cc1 | -1.17% (inactive)
CCSc1nc2ccc(OC)cc2cc1C#N | 4.84% (inactive)
COc1ccccc1C(=O)Nc1c[nH]c(=O)[nH]c1=O | 23.5% (inactive)
CN1OC[C@@H]2CN[C@H](c3ccc(-c4cc5ccccc5o4)cc3)C[C@@H]21 | 49.6% (inactive)
O=C(O)CN1C(=O)/C(=C\c2ccccc2OCc2ccc(Cl)cc2Cl)SC1=S | 10.7% (inactive)
S=C(N/N=C/c1ccc2ncccc2c1)Nc1cccnc1 | 7.27% (inactive)
COc1cc(/C=N/NC(=S)Nc2cccc(C(=O)O)c2)ccc1O | 12.8% (inactive)
OCCN(CCO)CC(O)COCCC12CC3CC(CC(C3)C1)C2 (centres undefined) | 4.48% (inactive)
O=C(Nc1cnc2ccccn2c1=O)c1ccc(Cl)cc1Cl | 11.6% (inactive)
O=C(O)c1ccc(C=NN=C2c3ccccc3-c3ccccc32)cc1 | 9.04% (inactive)
CC(=O)c1ccc(N2CCN(c3ccnc4cc(Cl)ccc34)CC2)cc1 | 11.5% (inactive)
Cc1cc(C)c2sc(NC(=O)C3CC3)nc2c1 | 2.97% (inactive)
N#CC1=C(N)OC2=C(C(=O)CCC2)C12C(=O)N1CCCc3cccc2c31 (centres undefined) | 23.6% (inactive)
Clc1ccc(-n2ncc3c(N4CCCC4)ncnc32)cc1 | -0.246% (inactive)
COc1ccc(-c2csc3ncnc(Sc4nnnn4C)c23)cc1 | -16.8% (inactive)
Cc1ccsc1-c1nc(CSCC(=O)N2CCN(c3ccccc3)CC2)c(C)o1 | -2.87% (inactive)
COc1cc(NC(=S)N2CCN(CCO)CC2)cc(OC)c1 | 2.13% (inactive)
COc1ccc2cc(C(N)=O)/c(=N\NC(=O)c3ccccc3)oc2c1 | 16.4% (inactive)
CCCN1C(=O)C2(SC(NC(C)=O)=NN2C(C)=O)c2cc(C)cc(C)c21 (centres undefined) | 18.1% (inactive)
c1ccc(-c2nnc(-c3ccccn3)s2)nc1 | -32.2% (inactive)
Cc1cc(C)c(OCCn2ccnc2)c(C)c1 | -5.95% (inactive)
COc1ccc(C=Cc2ccc3ccccc3n2)c(OC)c1 | 3.74% (inactive)
C[C@@]12C(=O)N(Cc3ccccc3)CC(=O)N1[C@H](/C=C/c1ccccc1)[C@@H]1C(=O)N(c3ccccc3)C(=O)[C@@H]12 | 1.32% (inactive)
CCOC(=O)N1CCC(n2c(=S)[nH]c3ccccc3c2=O)CC1 | 1.97% (inactive)
O=C1CC(c2ccccc2)Oc2ccccc21 (centres undefined) | 9.53% (inactive)
